Measured values from PubChem BioAssay AID1159580 (chemical genetic matrix, 2015).
Several values for one entry are separate records, joined by “and”; a condition that tells them apart may be missing. Identical values can stand only once. The campaign covered roughly 5,500 compounds. About 2,000 (36%) were called active. About 18% were inconclusive and are not listed. No stated cut-off is given here; in the data, active means normalized growth mostly below about 0.91 (no sharp cut-off); inconclusive means no clear call, values can overlap the other calls; inactive means mostly above about 0.92. The list shows a part of the results.

Experiment: chemical genetic growth profiling, strain panel (AID 1159580);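 further: tested at 20 µM; growth read once vehicle control cultures reached saturation at 30 °C; 1 = growth at the plate median or of vehicle wells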
Settings: S. cerevisiae deletion strains, growth OD

Measured: normalized growth

NC(N)=Nc1nc(CSCCC(N)=NS(N)(=O)=O)cs1
inactive: locus YAL013W, strain DEP1, stronger effect = lower value 1 | locus YAL021C, strain ccr4, stronger effect = lower value 0.996 | locus YAL026C, strain drs2, stronger effect = lower value 0.995 | locus YAL030W, strain snc1, stronger effect = lower value 0.982 | locus YAL040C, strain CLN3, stronger effect = lower value 0.997 | locus YBL061C, strain skt5, stronger effect = lower value 0.978 | locus YBR009C, strain hhf1, stronger effect = lower value 1.01 | locus YBR021W, strain FUR4, stronger effect = lower value 0.996 | locus YBR023C, strain chs3, stronger effect = lower value 0.997 | locus YBR171W, strain sec66, stronger effect = lower value 0.958 | locus YBR229C, strain ROT2, stronger effect = lower value 1 | locus YBR231C, strain swc5, stronger effect = lower value 0.959 | locus YBR279W, strain paf1, stronger effect = lower value 0.997 | locus YCL011C, strain gbp2, stronger effect = lower value 0.993 | locus YCL016C, strain dcc1, stronger effect = lower value 0.992 | locus YCL029C, strain bik1, stronger effect = lower value 1.02 | locus YCL061C, strain MRC1 (second series), stronger effect = lower value 1.01 | locus YCL069W, strain vba3, stronger effect = lower value 0.991 | locus YCR088W, strain abp1, stronger effect = lower value 0.978 | locus YDL005C, strain med2, stronger effect = lower value 0.974 | locus YDL035C, strain GPR1, stronger effect = lower value 1 | locus YDL040C, strain nat1, stronger effect = lower value 0.969 | locus YDL074C, strain BRE1, stronger effect = lower value 1.03 | locus YDL101C, strain DUN1, stronger effect = lower value 1.01 | locus YDL134C, strain PPH21, stronger effect = lower value 1.01 | locus YDL185W, strain tfp1, stronger effect = lower value 1.01 | locus YDL192W, strain arf1, stronger effect = lower value 1.01 | locus YDR001C, strain nth1, stronger effect = lower value 0.972 | locus YDR069C, strain doa4, stronger effect = lower value 0.968 | locus YDR101C, strain arx1, stronger effect = lower value 1.01 | locus YDR137W, strain rgp1, stronger effect = lower value 1 | locus YDR150W, strain NUM1, stronger effect = lower value 0.996 | locus YDR159W, strain sac3, stronger effect = lower value 0.986 | locus YDR162C, strain NBP2, stronger effect = lower value 1.01 | locus YDR195W, strain ref2 0.969 | locus YDR297W, strain sur2, stronger effect = lower value 0.997 | locus YDR318W, strain mcm21, stronger effect = lower value 1.02 | locus YDR334W, strain swr1, stronger effect = lower value 0.967 | locus YDR335W, strain msn5, stronger effect = lower value 0.968 | locus YDR363W, strain ESC2, stronger effect = lower value 0.999 | locus YDR388W, stronger effect = lower value 1.01 | locus YDR392W, strain spt3, stronger effect = lower value 1.02 | locus YDR502C, strain sam2, stronger effect = lower value 1 | locus YEL003W, strain gim4, stronger effect = lower value 0.983 | locus YEL037C, strain rad23, stronger effect = lower value 0.975 | locus YEL061C, strain CIN8 (second series), stronger effect = lower value 0.992 | locus YEL061C, strain CIN8, stronger effect = lower value 1.01 | locus YER002W, strain NOP16, stronger effect = lower value 1 | locus YER015W, strain faa2, stronger effect = lower value 0.986 | locus YER016W, strain bim1, stronger effect = lower value 1.01 | locus YER110C, stronger effect = lower value 1.01 | locus YER111C, strain swi4, stronger effect = lower value 0.991 | locus YER155C, strain BEM2 (second series), stronger effect = lower value 0.988 | locus YER155C, strain BEM2, stronger effect = lower value 1 | locus YER167W, strain BCK2, stronger effect = lower value 1.01 | locus YFR010W, strain ubp6, stronger effect = lower value 1 | locus YGL078C, strain dbp3, stronger effect = lower value 1 | locus YGL086W, strain mad1, stronger effect = lower value 0.996 | locus YGL167C, strain pmr1, stronger effect = lower value 0.961 | locus YGL173C, strain kem1, stronger effect = lower value 0.976 | locus YGL227W, strain vid30, stronger effect = lower value 0.964 | locus YGL240W, strain doc1, stronger effect = lower value 0.973 | locus YGL248W, strain PDE1, stronger effect = lower value 0.985 | locus YGL253W, strain hxk2, stronger effect = lower value 0.991 | locus YGR078C, strain PAC10, stronger effect = lower value 1.03 | locus YGR229C, strain SMI1, stronger effect = lower value 0.989 and 0.992 | locus YGR252W, strain gcn5, stronger effect = lower value 0.993 | locus YHR013C, strain ard1, stronger effect = lower value 1.01 | locus YHR027C, strain rpn1, stronger effect = lower value 0.993 | locus YHR030C, strain SLT2, stronger effect = lower value 1.01 and 0.989 | locus YHR079C, strain IRE1 (second series), stronger effect = lower value 1.01 | locus YHR079C, strain IRE1, stronger effect = lower value 0.972 | locus YHR094C, strain hxt1, stronger effect = lower value 1.01 | locus YHR129C, strain ARP1, stronger effect = lower value 1.01 | locus YHR142W, strain chs7, stronger effect = lower value 0.959 | locus YHR200W, strain rpn10, stronger effect = lower value 1.01 | locus YIL066C, strain RNR3, stronger effect = lower value 1.01 | locus YIL073C, strain SPO22, stronger effect = lower value 1.04 | locus YIL125W, strain kgd1, stronger effect = lower value 1 | locus YIR030C, strain dcg1, stronger effect = lower value 1.01 | locus YJL092W, strain hpr5, stronger effect = lower value 0.987 | locus YJL095W, strain BCK1 (second series), stronger effect = lower value 0.993 | locus YJL095W, strain BCK1, stronger effect = lower value 1.04 and 0.984 | locus YJL115W, strain asf1, stronger effect = lower value 0.983 | locus YJL129C, strain trk1, stronger effect = lower value 0.944 | locus YJL134W, strain LCB3, stronger effect = lower value 1 | locus YJL154C, strain vps35, stronger effect = lower value 0.983 | locus YJL164C, strain tpk1, stronger effect = lower value 1.01 | locus YJL166W, strain qcr8, stronger effect = lower value 0.981 | locus YJL168C, strain set2, stronger effect = lower value 1.01 | locus YJL187C, strain SWE1 (second series), stronger effect = lower value 1.02 | locus YJL187C, strain SWE1, stronger effect = lower value 0.984 | locus YJR043C, strain POL32, stronger effect = lower value 1.01 | locus YJR066W, strain TOR1, stronger effect = lower value 0.921 | locus YJR075W, strain HOC1, stronger effect = lower value 1.01
